According to PubChem BioAssay AID1159580 (chemical genetic matrix, 2015):
Where “and” joins values, the source holds several entries; their conditions need not be identical. Equal entries are not always repeated. The whole screen tested about 5,500 compounds, of which about 2,000 (36%) were called active. Another 18% or so got no clear call; they are omitted. Rule as the data show it: active = normalized growth mostly below about 0.91 (no sharp cut-off); inconclusive = no clear call, values can overlap the other calls; inactive = mostly above about 0.92. Some of the results follow.

Assay: chemical genetic growth profiling, strain panel (AID 1159580);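 also: tested at 20 µM; growth read once vehicle control cultures reached saturation at 30 °C; 1 = growth at the plate median or of vehicle wells; lower values mean less growth of the strain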
Settings: S. cerevisiae deletion strains, growth OD

Measured: normalized growth

Cc1cc(C)cc(OCC2CNC(=O)O2)c1 (stereo unspecified)
inactive: locus YAL013W, strain DEP1, hits give low values 1.01 | locus YAL021C, strain ccr4, hits give low values 0.995 | locus YAL026C, strain drs2, hits give low values 0.977 | locus YAL030W, strain snc1, hits give low values 0.984 | locus YBL061C, strain skt5, hits give low values 0.97 | locus YBR009C, strain hhf1, hits give low values 0.985 | locus YBR021W, strain FUR4, hits give low values 1.02 | locus YBR023C, strain chs3, hits give low values 0.972 | locus YBR171W, strain sec66, hits give low values 0.963 | locus YBR229C, strain ROT2, hits give low values 1 | locus YBR231C, strain swc5, hits give low values 0.992 | locus YBR279W, strain paf1, hits give low values 0.969 | locus YCL011C, strain gbp2, hits give low values 0.977 | locus YCL016C, strain dcc1, hits give low values 0.979 | locus YCL029C, strain bik1, hits give low values 1.01 | locus YCL061C, strain MRC1, hits give low values 0.973 | locus YCL069W, strain vba3, hits give low values 0.975 | locus YCR088W, strain abp1, hits give low values 0.977 | locus YDL005C, strain med2, hits give low values 0.97 | locus YDL035C, strain GPR1, hits give low values 1.02 | locus YDL040C, strain nat1, hits give low values 0.972 | locus YDL074C, strain BRE1, hits give low values 1.03 | locus YDL101C, strain DUN1, hits give low values 1.02 | locus YDL134C, strain PPH21, hits give low values 1.02 | locus YDL185W, strain tfp1, hits give low values 1.02 | locus YDL192W, strain arf1, hits give low values 1.01 | locus YDR001C, strain nth1, hits give low values 0.979 | locus YDR069C, strain doa4, hits give low values 0.986 | locus YDR101C, strain arx1, hits give low values 1.01 | locus YDR137W, strain rgp1, hits give low values 0.92 | locus YDR150W, strain NUM1, hits give low values 1.02 | locus YDR159W, strain sac3, hits give low values 0.986 | locus YDR162C, strain NBP2, hits give low values 1.03 | locus YDR195W, strain ref2 0.97 | locus YDR297W, strain sur2, hits give low values 0.976 | locus YDR318W, strain mcm21, hits give low values 1.02 | locus YDR334W, strain swr1, hits give low values 0.966 | locus YDR335W, strain msn5, hits give low values 0.971 | locus YDR388W, hits give low values 1.01 | locus YDR392W, strain spt3, hits give low values 0.983 | locus YDR502C, strain sam2, hits give low values 1.02 | locus YEL003W, strain gim4, hits give low values 0.981 | locus YEL037C, strain rad23, hits give low values 0.979 | locus YEL061C, strain CIN8 (second series), hits give low values 0.966 | locus YEL061C, strain CIN8, hits give low values 1 | locus YER015W, strain faa2, hits give low values 0.982 | locus YER016W, strain bim1, hits give low values 0.983 | locus YER110C, hits give low values 1.01 | locus YER111C, strain swi4, hits give low values 0.971 | locus YER155C, strain BEM2 (second series), hits give low values 0.972 | locus YER155C, strain BEM2, hits give low values 1.02 | locus YER167W, strain BCK2, hits give low values 1.02 | locus YGL078C, strain dbp3, hits give low values 1.01 | locus YGL086W, strain mad1, hits give low values 1.01 | locus YGL167C, strain pmr1, hits give low values 0.971 | locus YGL173C, strain kem1, hits give low values 0.966 | locus YGL227W, strain vid30, hits give low values 0.972 | locus YGL240W, strain doc1, hits give low values 0.976 | locus YGL248W, strain PDE1, hits give low values 1.01 | locus YGL253W, strain hxk2, hits give low values 0.97 | locus YGR078C, strain PAC10, hits give low values 1.01 | locus YGR135W, strain pre9, hits give low values 0.998 | locus YGR229C, strain SMI1, hits give low values 1.02 | locus YGR252W, strain gcn5, hits give low values 1 | locus YHR013C, strain ard1, hits give low values 0.928 | locus YHR027C, strain rpn1, hits give low values 0.964 | locus YHR030C, strain SLT2, hits give low values 1.01 and 1.04 | locus YHR079C, strain IRE1 (second series), hits give low values 1.02 | locus YHR079C, strain IRE1, hits give low values 1.05 | locus YHR094C, strain hxt1, hits give low values 1.02 | locus YHR129C, strain ARP1, hits give low values 1.02 | locus YHR142W, strain chs7, hits give low values 0.968 | locus YHR200W, strain rpn10, hits give low values 1.02 | locus YIL066C, strain RNR3, hits give low values 1.02 | locus YIL073C, strain SPO22, hits give low values 1.03 | locus YIL125W, strain kgd1, hits give low values 1.01 | locus YIR030C, strain dcg1, hits give low values 1.02 | locus YJL092W, strain hpr5, hits give low values 0.972 | locus YJL095W, strain BCK1 (second series), hits give low values 0.971 | locus YJL095W, strain BCK1, hits give low values 1.01 and 1.02 | locus YJL115W, strain asf1, hits give low values 0.965 | locus YJL129C, strain trk1, hits give low values 0.974 | locus YJL134W, strain LCB3, hits give low values 1.02 | locus YJL154C, strain vps35, hits give low values 0.973 | locus YJL164C, strain tpk1, hits give low values 0.98 | locus YJL166W, strain qcr8, hits give low values 0.981 | locus YJL168C, strain set2, hits give low values 1.02 | locus YJL187C, strain SWE1 (second series), hits give low values 1.01 | locus YJL187C, strain SWE1, hits give low values 0.982 | locus YJR043C, strain POL32, hits give low values 1.02 | locus YJR066W, strain TOR1, hits give low values 0.99
